# HepG2 tox – qHTS for Inhibitors of TGF-b: Cytotox Counterscreen; HepG2 CAGA-GFP viability, ATP luminescence, 18 h; Potency, µM (highest dose often 46.1 µM), for inactives: top-dose activity change, negative = cytotoxicity, most hits filed as cytotoxic; 0.76% of 410,000 active; AID 588856, 2011; also: potency is read from the fitted curve at half-maximal effect
#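 HepG2 CAGA-GFP cells (1000/well, DMEM with 1% FBS) received compound, then TGF-beta at 500 pg/mL final, and were incubated 18 hours at 37 degrees C. Viability was read by CellTiter-Glo luminescence. Media-only wells were set as complete cell-killing and DMSO as no toxicity.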
# TDP1 cell CPT – qHTS for Inhibitors of human tyrosyl-DNA phosphodiesterase 1 (TDP1): qHTS in cells in presence of CPT; 12% of 420,000 active; Potency, µM (doses to about 46.2 µM), without a hit: at the highest dose activity change, negative = growth inhibition, actives largely listed as inhibitors; chicken DT40 Tdp1-/-;hTDP1 cells + 20 nM CPT, ATP luminescence, 48 h; also: potency is read from the fitted curve at half-maximal effect; % is scaled to controls: 0 for no effect and ±100 for the full control effect; nearly all actives have a fitted effect of over 55% in size
#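 Chicken DT40 Tdp1-/- cells stably complemented with human TDP1 were seeded at 400 cells/well in medium containing 20 nM camptothecin, exposed to pin-transferred compounds, and grown at 37 °C for at least 48 hr. Viability was read as ATP luminescence.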
# DT40 TDP1 no CPT – qHTS for Inhibitors of human tyrosyl-DNA phosphodiesterase 1 (TDP1): qHTS in cells in absence of CPT. DT40 Tdp1-/- hTDP1 cells, no CPT, ATP luminescence, 48 h. Potency, µM (top dose mostly 46.2 µM), inactives show at the top dose activity change, negative = growth inhibition, usual class: inhibitors. 15% of 420,000 active. AID 686978, 2013; also: potency is read from the fitted curve at half-maximal effect; % is scaled to controls: 0 for no effect and ±100 for the full control effect; nearly all actives have a fitted effect of over 55% in size
#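 Camptothecin absent (DMSO only). Human TDP1-complemented DT40 knockout cells, 400 cells/well, 37 °C for minimum 48 hr; ATP measured via CellTiter-Glo, 30 min dark incubation, luminescence.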
# IL-1B inflam inh – qHTS for Inhibitors of Inflammasome Signaling: IL-1-beta AlphaLISA Primary Screen; THP-1 LPS/ATP IL-1B secretion, AlphaLISA, 16 h; stronger effect = lower value; activity change, % at 57.5 µM; 4.7% of 360,000 active; AID 743279, 2014; in the data active = activity change below about -50%; inconclusive = mostly about -30% to -49%; also: % is scaled to controls: 0 for no effect and ±100 for the full control effect
#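 THP-1 cells pretreated 1 hr with compounds (up to 57.5 uM final), then stimulated with LPS (250 ng/mL final) plus ATP (1.25 mM final); secreted IL-1B measured by AlphaLISA after 16 hr, decreased signal indicating inhibition.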
# TGFb inhibitor – qHTS for Inhibitors of TGF-b. 1.2% of 410,000 active. AID 588855, 2011. Potency, µM (top dose mostly 46.1 µM), for inactives: top-dose activity, negative = inhibition, actives largely listed as inhibitors. HepG2 CAGA-GFP TGF-b/SMAD3 reporter, GFP fluorescence, 18 h; TGF-beta stimulated, 500 pg/mL final; also: potency is read from the fitted curve at half-maximal effect; % is scaled to controls: 0 for no effect and ±100 for the full control effect; nearly all actives have a fitted effect of over 65% in size
#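 HEPG2 CAGA-GFP cells (1000/well, DMEM with 1% FBS) were pre-incubated 2 h at 37 degrees C, given compound by pin tool, then stimulated with TGF-beta at 500 pg/mL final for 18 h before per-cell GFP fluorescence imaging.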
# ASM inhibitor – Inhibitors of Secretory Acid Sphingomyelinase (S-ASM): qHTS; Potency, µM (highest dose often 57.5 µM), inactives show top-dose activity change, negative = inhibition, actives largely listed as inhibitors; AID 504937, 2011; placental ASM, HMU-PC fluorogenic substrate, 60 min; Sphingomyelin phosphodiesterase (Homo sapiens), P17405; 0.006% of 340,000 active; also: potency is read from the fitted curve at half-maximal effect
# Target sequence (P17405 47-631 limits assumed): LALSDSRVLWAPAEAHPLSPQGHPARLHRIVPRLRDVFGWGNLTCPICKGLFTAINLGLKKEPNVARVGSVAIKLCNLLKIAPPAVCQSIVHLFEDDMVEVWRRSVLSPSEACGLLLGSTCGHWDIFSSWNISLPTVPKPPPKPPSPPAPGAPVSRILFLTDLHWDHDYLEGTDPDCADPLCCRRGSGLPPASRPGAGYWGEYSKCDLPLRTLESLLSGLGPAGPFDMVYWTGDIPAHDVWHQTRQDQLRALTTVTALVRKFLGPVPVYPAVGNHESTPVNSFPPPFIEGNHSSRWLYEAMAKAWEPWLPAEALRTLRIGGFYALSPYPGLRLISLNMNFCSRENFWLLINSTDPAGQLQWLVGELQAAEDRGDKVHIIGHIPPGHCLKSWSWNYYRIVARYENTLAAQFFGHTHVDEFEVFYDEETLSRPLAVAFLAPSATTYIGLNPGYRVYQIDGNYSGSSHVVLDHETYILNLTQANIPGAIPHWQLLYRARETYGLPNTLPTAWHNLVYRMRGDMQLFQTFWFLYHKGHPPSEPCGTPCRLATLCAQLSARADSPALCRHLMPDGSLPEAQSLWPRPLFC
#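 Human placenta-derived ASM preincubated with compound 10 min at room temperature, then reacted with 9 uM (final) fluorogenic HMU-PC substrate for 60 min at 37 C. Stop solution raises pH to 10; fluorescence read at Ex 386/Em 447 nm.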
# * hit, by the source's call; i = inactive; u = inconclusive; x = not tested or not shown; [ ] = another dose, or the depositor's remark. In the library only some 19% were active in any assay of this set; here they are far more common. Unless noted, calls follow the shape of the dose curve; as a rule, active = well fitted curve in the direction sought with a large enough effect; inconclusive = small, poorly fitted or top-dose-only effect, or another doubt; inactive = no such curve, though single readings can be large; an effect the other way counts as inactive or inconclusive.
SMILES,HepG2 tox,TDP1 cell CPT,DT40 TDP1 no CPT,IL-1B inflam inh,TGFb inhibitor,ASM inhibitor
Cc1cc(CNC(=O)CCN2Cc3cc(Cl)ccc3OC(C)C2)nn1C (configuration not stated),x,-121%[9.04 µM],-10%,x,x,x
O=C(c1ccco1)N1c2ccccc2Sc2ccccc21,-5%,u,u,-50*,-2%,-1%
CC(N=C1NC(C)(C)Cc2ccccc21)C(=O)O (configuration not stated),15%,1%,-17%,49,0%,4%
COc1ccccc1C1C(C(C)=O)=C(C)N=c2s/c(=C\c3cc(OC)c(OC)c(OC)c3)c(=O)n21 (configuration not stated),-40%,16µM*,21µM*,9,6%,-24%
CCOc1ccc(N2C(=O)N(Cc3ccc(C)cc3C)c3ccccc3S2(=O)=O)cc1,-10%,u,16µM*,x,0%,x
C=CC[C@@H](CC(=O)N[C@H](CO)Cc1ccccc1)C(=O)N[C@@H](COC(=O)[C@@H](CC=C)Cc1ccc(F)cc1)Cc1ccccc1,0%,u,u,73,4%,-7%
CC1Oc2ccccc2C=C1/C=N/NC(=O)c1ccccc1O (configuration not stated),-77%,u,u,u,u,-2%
CCNc1nc(C#N)nc(Nc2ccccc2)n1,-14%,u,11µM*,x,-7%,x
CC1=N/C(=C\c2ccc(OC(C)C)cc2)C(=O)N1c1ccc(C(=O)O)cc1,-5%,u,-13%,-21,-1%,-3%
CC(C)Cn1c(-c2cc(Br)ccc2F)nc2c1c(=O)[nH]c(=O)n2CC(C)C,3%,8%,u,-6,u,-3%
Cc1cc(=O)oc2c3c(cc(OCC(=O)NCc4ccccc4)c12)OC(C)(C)CC3,-10%,u,u,u,-9%,10%
O=C(CCc1nc2ccccc2c(=O)[nH]1)Nc1cc(C(F)(F)F)ccc1N1CCCC1,-4%,-19%,-1%,69,5%,-2%
COc1ccc(-c2nc(CS(=O)CC(=O)NCc3ccc4c(c3)OCO4)c(C)o2)cc1OC (configuration not stated),-3%,u,-14%,u,3%,-3%
CCOc1cccc2sc(N(CCCN(C)C)C(=O)c3ccc(C(=O)c4ccccc4)cc3)nc12,-82%,u,-5%,-88*,u,-7%
COc1ccc(OC)c(NC(=O)C(C)n2c(=O)cc(C)c3c(C)nn(-c4ccccc4)c32)c1 (configuration not stated),-21%,-29%,-4%,x,-5%,x
CCOC(=O)c1cc2c(=O)n3ccccc3nc2n(CCCOC)c1=NC(=O)c1cc2ccccc2o1,3%,23µM*,18µM*,x,0%,x
O=C(COC(=O)c1cccc(F)c1)NC(=O)NCc1ccccc1,-16%,-9%,17%,13,0%,0%
C=CCn1c(CNC(=O)c2cccs2)n[nH]c1=S,19%,-21%,1%,8,14%,8%
O=C(CCS(=O)(=O)c1ccccc1Cl)NCCC1=CCCCC1,-2%,-23%,-25%,-7,13%,-1%
C=C1C[C@H](OC(=O)C(C)(O)CCl)C2C(=C)C(=O)O[C@@H]2C2C1C[C@H](O)[C@]2(O)CCl (some centres not stated),x,1.5µM*,0.82µM*,x,x,x
CC(C)c1ccc(N(C(=O)c2snc(C(N)=O)c2N)C(C(=O)NC2CCCC2)c2ccncc2)cc1 (configuration not stated),-16%,18µM*,23µM*,41,-1%,337%
COc1ccc(Cl)cc1NC(=O)CSC1=Nc2ccccc2C2=NC(CC(=O)NC3CCCCC3)C(=O)N12 (configuration not stated),-37%,18µM*,-93%,x,u,x
CCc1ccc(C2=NNC(=Nc3cccc(S(=O)(=O)N(C)C)c3)SC2)cc1,-41%,21µM*,18µM*,-70*,13µM*,-2%
CCOC(=O)Nc1ccc(C)cc1C,-6%,-9%,-1%,11,25%,-2%
O=S1(=O)N=C(N/N=C/C=C/c2ccccc2)c2ccccc21,-25%,u,5.8µM*,-4,-20%,-7%
SMILES,HepG2 tox,TDP1 cell CPT,DT40 TDP1 no CPT,IL-1B inflam inh,TGFb inhibitor,ASM inhibitor
CCC(=O)Nc1ccc(NC(=S)Nc2ccccc2)cc1,12%,19%,9%,-5,18%,3%
COCc1[nH]nc2c1C(c1ccc(OC)cc1)C(C#N)=C(N)O2 (configuration not stated),-22%,u,-18%,-13,-9%,0%
COc1cccc(OC)c1C(=O)Nc1ccc2c(c1)N(S(=O)(=O)c1cccs1)CCC2,3%,-4%,1%,u,8%,-1%
CCCN(CCC)c1ccc(/C=C/c2ccc3cc(OCC)ccc3n2)cc1,-1%,u,23µM*,3,5%,i
CCOc1ccc(C(=O)NCC(c2ccco2)S(=O)(=O)c2ccc(C)cc2)cc1 (configuration not stated),-20%,u,u,x,-2%,x
CCN(CC)CCn1c(SCC(=O)Nc2ccc3c(c2)CCC3)nc2ccccc2c1=O,-58%,u,2.3µM*,u,u,-4%
CCCCN(C)c1c(C)nc2ccc(C(=O)NCc3ccc4c(c3)OCO4)cn12,2%,u,23µM*,-12,u,x
CCOC(=O)[C@]12CCCC=C1N(Cc1ccccc1)C(=O)[C@H](CC(=O)N1CCCC1)C2,x,-17%,u,5,x,x
Cc1noc(C)c1NC(=O)Nc1ccc2c(c1)C(=O)N([C@@H](C)CO)C[C@@H](C)[C@H](CN(C)C(=O)Nc1cccc3ccccc13)OCCCC[C@H](C)O2,10%,u,u,-13,12%,x

# Screening data deposited in PubChem by National Center for Advancing Translational Sciences (NCATS).
